Experimental data published in PubChem BioAssay (NCI).
Compounds without any hit were thinned out: in the full panel of roughly 83,000, 20% have a hit.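 Treatment: one concentration, 48 hours, 96-well format. Scoring: percent growth, with anything below 10 considered active.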 Active and inactive are the calls of the source.

Each molecule was assayed on HS 578T breast (assay: NCI-60 one-dose screen, 48 h (100 = growth as untreated, 0 = no growth, -100 = all killed)). Settings: 10 µM.
`Cc1ccccc1CNc1ncnc2[nH]ncc12` was tested, and the growth was 165% (inactive).
For `CN(C)CCOc1nc2c3ccncc3cc(-c3cccc(Cl)c3)c2c2cnccc12`, the growth was 54.3% (inactive).
For `Cc1ccc(C2CC(c3cccs3)=NN2c2ccc(S(N)(=O)=O)cc2)s1` (stereo not drawn), the growth was 97.2% (inactive).
`CN=C1C=C/C(=N/N=c2/ccn(O)cc2C)C=C1C` was tested, and the growth was 110% (inactive).
In the case of `Oc1[nH]c2ccccc2c1/C=c1/ccc2c(c1)N=C(c1ccc(C(F)(F)F)cc1)N=2`, the growth is reported as 49.1% (inactive).
`Clc1ccc(Nc2ncnc3c2sc2ncccc23)cc1` was tested, and the growth was 86.8% (inactive).
With `Nc1nc(N)c2cc(Sc3ccc(Cl)cc3)ccc2n1` the growth was 45.4% (inactive).
With `CCN(C(=O)Nc1cccc2ccccc12)c1ccccc1` the growth was 111% (inactive).
With `CCN(CC)CCCC(C)Nc1cnc(C(=O)Nc2ccc(Cl)c3cccnc23)cn1` (stereo not drawn) the growth was 51.4% (inactive).
For `C/C(=N\NC(=S)Nc1ccccc1)c1ccccn1`, the growth was 64.1% (inactive).
For `C[C@]12CCc3nc(Nc4ccc(O)cc4)sc3C1=CC[C@@H]1[C@@H]2CC[C@]2(C)/C(=N/NC(N)=S)CC[C@@H]12`, the growth was -4.57% (active).
`CC1(C)C(N(O)C(=O)Nc2ccc(Cl)cc2)N(c2ccc(Cl)cc2)C(=O)N1CC(=O)N/N=C/C=C/c1ccc([N+](=O)[O-])o1` (stereo not drawn) was tested, and the growth was -11.4% (active).
`COc1ccc(C(=O)c2c(N)nc3n2CCCC3)cc1OC` was tested, and the growth was 108% (inactive).
In the case of `Fc1ccc2c(CN3CCO[C@H](COc4cccc(Cl)c4)C3)c[nH]c2c1`, the growth is reported as 64.8% (inactive).
In the case of `CC(=O)c1c(C)nc(-c2cc(C)cc(Cl)c2)nc1-c1cccc(Oc2ccccc2)c1`, the growth is reported as 59.8% (inactive).
`FC(F)(F)c1ccc(/C=N/Nc2nnc3n2N=C(c2ccc(Cl)cc2)CS3)cc1` was tested, and the growth was 8.3% (active).
With `O=C1/C(=C\c2cccn2C(=O)c2ccccc2)c2ccccc2N1c1c(Cl)cccc1Cl` the growth was 95.6% (inactive).
`Cc1ccc(S(=O)(=O)NC(CCC(=O)Nc2ccc(Cl)cc2)C(=O)Nc2ccc(Cl)cc2)cc1` (stereo not drawn) was tested, and the growth was 29.8% (inactive).
For `CNC(=O)c1cc(Oc2ccc(NC(=O)c3nc(S(C)(=O)=O)n(C)c3-c3ccc(F)cc3)cc2)ccn1`, the growth was 76.9% (inactive).
`Nc1c(C(=O)c2ccc(Br)cc2)sc2nc3c(cc12)CCCC3` was tested, and the growth was 109% (inactive).
For `CCCCn1cnc(-c2cc(-c3ccccc3)cc(C(F)(F)F)c2)n1`, the growth was 101% (inactive).
`COCCCNCC(=O)Nc1c(C)cccc1C` was tested, and the growth was 124% (inactive).
`COc1ccc(/C(=C\c2ccc3c(c2)OCO3)C(=O)Nc2nc3ccccc3s2)cc1` was tested, and the growth was 110% (inactive).
In the case of `COc1ccc2[nH]c(O)c(/C=c3/ccc4c(c3)N=C(c3ccc(C(F)(F)F)cc3)N=4)c2c1`, the growth is reported as 72.8% (inactive).

These molecules were tested on NCI/ADR-RES ovarian in the same assay as above. Settings: 10 µM unless noted.
For `CC(C)c1[nH]ncc1-c1nc2ccc3[nH]ncc3c2c2c1CCCC2`, the growth was 66.1% (inactive).
With `Cc1cc(-c2nnc(/C=C/c3ccc4c(c3)OCO4)o2)n[nH]1` the growth was 31.3% (inactive).
For `CCN(CC)CCCCCCCNc1cc(OC)cc2c(C)ccnc12`, the growth was 78.6% (inactive).
`CCCc1n(Cc2ccc3ccccc3n2)cc[n+]1Cc1ccc2ccccc2n1` was tested, and the growth was 98.4% (inactive).
For `COc1ccc(/C=C2\N=C(c3cccnc3)N(c3ccccc3)NC2=O)cc1`, the growth was 100% (inactive).
For `COc1ccc(Sc2[nH]c(C=O)c3ccccc23)cc1`, the growth was 46.8% (inactive).
In the case of `COc1ccc(-n2nc(C(=O)NCC(=O)Nc3nc4cc(OC)ccc4s3)c3ccccc3c2=O)cc1`, the growth is reported as 1.75% (active).
`CCCCN(CCCC)CCCN=c1nc2c(c(N)n1-c1ccccc1)c(=S)n(-c1ccccc1)c(=S)n2-c1ccccc1` was tested, and the growth was -71.1% (active).
In the case of `O=C(/C=C/c1ccccc1)C(Br)C(Br)c1ccccc1` (stereo not drawn), the growth is reported as 39.7% (inactive).
`COc1ccc(Nc2ncccc2C(=O)NCc2cn(Cc3cc(OC)cc(OC)c3)nn2)cc1` was tested, and the growth was 89.7% (inactive).
In the case of `CN(C)c1ccc(C(c2ccccc2)c2ccc(N(C)C)cc2)cc1`, the growth is reported as 85% (inactive).
`COc1ccc(/C(=C\c2cc(OC)c(OC)c(OC)c2)C(=O)N2CCNCC2)cc1` was tested, and the growth was 98.3% (inactive).
For `CC(=O)c1ccc(Nc2nc(Cl)nc(Oc3c(Cl)cccc3Cl)n2)cc1`, the growth was 93.6% (inactive).
In the case of `COc1cc2nccc(Oc3ccc(NC(=O)C4(C(=O)Nc5ccc(F)cc5)CC4)cc3)c2cc1Oc1ccc(N)cn1`, the growth is reported as 73.8% (inactive).
In the case of `N#Cc1nc(-c2ccc(Cl)cc2)cc(-c2ccc(Nc3nc(N4CCCCC4)nc(N4CCCCC4)n3)cc2)c1N`, the growth is reported as 102% (inactive).
`Cc1ccccc1CNc1ncnc2[nH]ncc12` was tested, and the growth was 106% (inactive).
In the case of `CN(C)CCOc1nc2c3ccncc3cc(-c3cccc(Cl)c3)c2c2cnccc12`, the growth is reported as 15.4% (inactive).
For `Cc1ccc(C2CC(c3cccs3)=NN2c2ccc(S(N)(=O)=O)cc2)s1` (stereo not drawn), the growth was 84.6% (inactive).
With `CN=C1C=C/C(=N/N=c2/ccn(O)cc2C)C=C1C` the growth was 97.4% (inactive).
In the case of `Oc1[nH]c2ccccc2c1/C=c1/ccc2c(c1)N=C(c1ccc(C(F)(F)F)cc1)N=2`, the growth is reported as 69.1% (inactive).
In the case of `Clc1ccc(Nc2ncnc3c2sc2ncccc23)cc1`, the growth is reported as 19.1% (inactive).
In the case of `Nc1nc(N)c2cc(Sc3ccc(Cl)cc3)ccc2n1`, the growth is reported as 36.2% (inactive).
With `CCN(C(=O)Nc1cccc2ccccc12)c1ccccc1` the growth was 102% (inactive).
With `CCN(CC)CCCC(C)Nc1cnc(C(=O)Nc2ccc(Cl)c3cccnc23)cn1` (stereo not drawn) the growth was 52.2% (inactive).
`C/C(=N\NC(=S)Nc1ccccc1)c1ccccn1` was tested, and the growth was 17.2% (inactive).
For `C[C@]12CCc3nc(Nc4ccc(O)cc4)sc3C1=CC[C@@H]1[C@@H]2CC[C@]2(C)/C(=N/NC(N)=S)CC[C@@H]12`, the growth was 15% (inactive).
For `CC1(C)C(N(O)C(=O)Nc2ccc(Cl)cc2)N(c2ccc(Cl)cc2)C(=O)N1CC(=O)N/N=C/C=C/c1ccc([N+](=O)[O-])o1` (stereo not drawn), the growth was 95% (inactive).
With `COc1ccc(C(=O)c2c(N)nc3n2CCCC3)cc1OC` the growth was 107% (inactive).
In the case of `Fc1ccc2c(CN3CCO[C@H](COc4cccc(Cl)c4)C3)c[nH]c2c1`, the growth is reported as 47.3% (inactive).
With `CC(=O)c1c(C)nc(-c2cc(C)cc(Cl)c2)nc1-c1cccc(Oc2ccccc2)c1` the growth was 25.1% (inactive).
With `FC(F)(F)c1ccc(/C=N/Nc2nnc3n2N=C(c2ccc(Cl)cc2)CS3)cc1` the growth was 47.4% (inactive).
`O=C1/C(=C\c2cccn2C(=O)c2ccccc2)c2ccccc2N1c1c(Cl)cccc1Cl` was tested, and the growth was 82.2% (inactive).
With `Cc1ccc(S(=O)(=O)NC(CCC(=O)Nc2ccc(Cl)cc2)C(=O)Nc2ccc(Cl)cc2)cc1` (stereo not drawn) the growth was 39.6% (inactive).
For `CNC(=O)c1cc(Oc2ccc(NC(=O)c3nc(S(C)(=O)=O)n(C)c3-c3ccc(F)cc3)cc2)ccn1`, the growth was 77.8% (inactive).
For `Nc1c(C(=O)c2ccc(Br)cc2)sc2nc3c(cc12)CCCC3`, the growth was 85.7% (inactive).
`CCCCn1cnc(-c2cc(-c3ccccc3)cc(C(F)(F)F)c2)n1` was tested, and the growth was 103% (inactive).
`COCCCNCC(=O)Nc1c(C)cccc1C` was tested, and the growth was 105% (inactive).
`COc1ccc(/C(=C\c2ccc3c(c2)OCO3)C(=O)Nc2nc3ccccc3s2)cc1` was tested, and the growth was 100% (inactive).
In the case of `COc1ccc2[nH]c(O)c(/C=c3/ccc4c(c3)N=C(c3ccc(C(F)(F)F)cc3)N=4)c2c1`, the growth is reported as 84.7% (inactive).
